Rows were chosen to be rich in hits. Some 12% of all compounds tested hit in one or more screens of this group.
BAZ2B block: BAZ2B (human) inhibition. Q9UIF8. AlphaScreen BAZ2B-H3K14Ac peptide displacement. Potency, µM (top dose mostly 114 µM), without a hit: at the top dose activity change, negative = inhibition, usual class: inhibitors. hit rate 4.4% among 360,000. AID 504333; further: on the % scale 0 is the no-effect control and ±100 the full control effect; nearly all actives have a fitted effect of over 60% in size
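Protein-peptide AlphaScreen: BAZ2B 50 nM, b-H3K14Ac 50 nM, 1x PBS pH 7.4 + 0.01% Tween-20. Preincubation 30 min RT; cpd 30 min RT (top 110 uM); beads 20 min RT, light-protected.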
JMJD2A Tudor: blocks the human JMJD2A Tudor domain | O75164 | AlphaScreen JMJD2A-Tudor / H3K4me3 peptide binding | Potency, µM (titrated, usually from 114 µM), without a hit: at the highest dose activity change, negative = inhibition, usual class: inhibitors | AID 504339 | hit rate 4.4% among 390,000; further: on the % scale 0 is the no-effect control and ±100 the full control effect; nearly all actives have a fitted effect of over 50% in size
Sfp inh: inhibitors of Bacillus subtilis Sfp phosphopantetheinyl transferase | hit rate 3.5% among 310,000 | Potency, µM, for the others: largest response in the series, negative = inhibition, actives largely listed as inhibitors | Biochemical Sfp PPTase activity, qHTS;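 further: the enzyme is Sfp with the accession as filed and its product quenches rhodamine fluorescence; 0% = enzyme reaction without inhibitor and -100% = no enzyme wells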
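Compounds were incubated with enzyme (final 15 nM) for 15 min at room temperature before substrate addition started the reaction. Fluorescence at 525 nm excitation, 598 nm emission was recorded immediately and after 30 minutes.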
G9a block: inhibitors of human histone lysine methyltransferase G9a; Q96KQ7; G9a H3K9 monomethylation, AlphaScreen, 2 h; Potency, µM (doses to about 102 µM), without a hit: top-dose activity, negative = inhibition, usual class: inhibitors; hit rate 8.8% among 350,000; further: on the % scale 0 is the no-effect control and ±100 the full control effect; nearly all actives have a fitted effect of over 75% in size
Target sequence (Q96KQ7 913-1193 limits assumed): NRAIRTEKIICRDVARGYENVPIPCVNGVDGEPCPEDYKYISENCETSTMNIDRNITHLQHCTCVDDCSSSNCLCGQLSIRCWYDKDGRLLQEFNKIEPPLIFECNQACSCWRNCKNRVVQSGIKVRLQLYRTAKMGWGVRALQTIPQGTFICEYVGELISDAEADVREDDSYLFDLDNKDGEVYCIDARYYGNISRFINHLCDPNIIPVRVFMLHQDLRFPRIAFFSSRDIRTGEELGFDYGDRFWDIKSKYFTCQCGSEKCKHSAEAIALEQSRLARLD
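Signal arises when biotinylated H3K9 peptide, once monomethylated, bridges streptavidin donor and antibody-captured acceptor beads. Enzyme at 20 nM was preincubated 15 min with test compounds; peptide 500 nM and SAM 20 uM then reacted for 2 h.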
HP1b chromo inh: blocks HP1-beta chromodomain binding to methylated histone tails | AlphaScreen HP1-beta / biotin-H3K9me3 peptide binding | hit rate 0.56% among 390,000 | Potency, µM (top dose mostly 114 µM), for the others: at the top dose activity change, negative = inhibition, actives largely listed as inhibitors | P83916 | AID 540317; further: nearly all actives have a fitted effect of over 70% in size
Target sequence (P83916 whole entry, looked up): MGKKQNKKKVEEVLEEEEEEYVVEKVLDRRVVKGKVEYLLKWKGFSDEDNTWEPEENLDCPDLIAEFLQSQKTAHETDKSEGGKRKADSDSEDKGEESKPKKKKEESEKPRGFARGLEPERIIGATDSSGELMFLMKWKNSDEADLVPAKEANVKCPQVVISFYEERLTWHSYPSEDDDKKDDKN
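HP1-beta protein (50 nM final) preincubated 30 min at room temperature with biotinylated H3(1-18)K9me3 peptide (50 nM) in PBS pH 7.4, 0.01% Tween-20, then compound added for 30 min. AlphaScreen streptavidin donor/nickel chelate acceptor beads (10 ug/mL final), 30 min dark, luminescence read.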
PLK1 PBD inh: PLK1 (human) polo-box domain binding inhibition. AID 720504. P53350. hit rate 2.8% among 360,000. Plk1 PBD binding of FITC phosphopeptide, fluorescence polarization. Potency, µM, for the others: max response, negative = inhibition, usual class: inhibitors; further: series mostly up to about 57 µM; on the % scale 0 is the no-effect control and ±100 the full control effect; nearly all actives have a fitted effect of over 65% in size
The depositor's hits bear a star; ? = inconclusive; · = no result given; ! = not confirmed by another sample; [ ] = dose if it differs, or a comment. The call rests on the fitted dose curve; in most records, active means well fitted curve in the direction sought with a large enough effect; inconclusive means small, poorly fitted or top-dose-only effect, or another doubt; inactive means no such curve, though single readings can be large; an effect the other way counts as inactive or inconclusive. Potency means the concentration at half of the fitted maximal effect.

SMILES	BAZ2B block	JMJD2A Tudor	Sfp inh	G9a block	HP1b chromo inh	PLK1 PBD inh
O=C(CCS(=O)(=O)c1ccccc1Cl)NCc1ccc(F)cc1	21%	-6%	-3%	50µM*	66%	?
CCc1cc(-c2oncc2-c2ccc(OC)cc2)c(O)cc1OC	·	·	-22%	·	·	·
Cc1ccc(NC(=O)C2(C)CCN2C(=O)Cc2cc(F)ccc2F)cc1 (stereo not given)	·	·	·	·	·	-4%
COc1ccccc1C(=O)Nc1ccc2nc(SCCOc3ccccc3C)sc2c1	10%	22%	·	46%[59 µM]	51%	·
COC(=O)/C(Cc1cc(Br)c(OC)c(Br)c1O)=N/O	·	·	7%	·	·	·
COc1ccccc1NC(=O)CCN1C(=O)/C(=C/c2cc(OC)c(OC)c(OC)c2)SC1=S	2%	-5%	45µM*	-9%[0.501 µM]	38%	-4%
CC(=O)n1nnc2ccccc21	·	-5%	3%	·	15%	·
CNC(=O)c1csc(-c2ccc(Cl)cc2)n1	-21%	-10%	-3%	1%	30%	-5%
OCCN1CCN(CCOc2ccccc2-c2ccccc2)CC1	13%	-18%	-10%	0%[59 µM]	6%	-7%
S=C(NCCCc1cnc[nH]1)NCCCN(Cc1ccc(Cl)cc1)c1ccc(-c2ccccc2)cn1	·	50µM*	·	·	?	·
COc1ccc(NCC(O)Cn2c(C)c(C)c3ccccc32)cc1 (stereo not given)	40µM*	?	5%	·	40µM*	0%
COc1ccc(OC)c(-n2c(=O)c3ccccc3c3ccccc3c2=O)c1	?	?	7%	10µM*	23%	?
O=C(O)C/C(=C\c1ccc(N2CCOCC2)c([N+](=O)[O-])c1)c1nc2ccccc2s1	50µM*	-9%[11.4 µM]	-9%	?	-6%	?
O=C(NC(=S)Nc1ccc(CN2CCOCC2)cc1)c1ccc([N+](=O)[O-])cc1	-36%	-30%	50µM*	?	3%	?
CCc1ccc(NC(=O)COC(=O)/C=C/c2ccco2)cc1	·	?	·	·	?	-12%
c1ccc(CNc2nc(-c3cccnc3)nc3ccccc23)cc1	-4%	-16%	-8%	-3%	29%	-8%
S=c1nn[nH]c2ccccc12	·	11µM*	·	·	-13%	27µM*
COc1ccc(S(=O)(=O)N2CCCC(C(=O)NCC3CCCO3)C2)cc1OC (stereo not given)	6%	-9%	19%	10%	24%	-28%
Cc1cc(C(=O)CNCc2ccco2)c(C)n1-c1ccc(F)cc1	56µM*	3.2µM*	-12%	22µM*	?	-9%
CC(C)NCCOCCOc1ccc(Cl)cc1Br	?	3.2µM*	-8%	?	-18%	-3%
CCCc1nc2nc(C)c(NS(=O)(=O)c3ccc4c(c3)CCCC4)c(=O)n2[nH]1	3%	-14%	23%	-17%	28%	-3%
Cc1ccc(CNC(=O)CN2C(=O)COc3ccccc32)cc1	3%	-4%	·	2%[59 µM]	30%	·
COc1ccc(OC)c(C2CC(=O)Nc3c2c(=O)[nH]c2nc4ccccc4n32)c1 (stereo not given)	-19%	-13%	·	16%[59 µM]	20%	·
CCOc1cc(OCC)cc(C(=O)NC(=S)Nc2cccc(C(F)(F)F)c2)c1	-1%[57.1 µM]	-10%	89µM*	-3%[59 µM]	11%	-4%
CO[C@@H]1/C=C\CC(=O)N[C@@H](C)C(=O)OC[C@@H](OC)[C@H](C)/C=C\CC(=O)OC[C@H]1C	·	·	-18%	·	·	·
SMILES	BAZ2B block	JMJD2A Tudor	Sfp inh	G9a block	HP1b chromo inh	PLK1 PBD inh
O=C(/C(=C/O)N=Nc1ccccc1)c1cccs1	22µM*	-17%[11.4 µM]	-7%	35µM*	45µM*	?
Clc1ccc(-c2nc3ncccn3c2Nc2ccc3c(c2)OCCO3)cc1	-36%	-3%	9%	-20%[59 µM]	5%	-4%
Oc1cccc(N2Cc3ccccc3C2)c1	-25%	?	-8%	17%[2.33 µM]	22%	-17%
CC(C)(C)C(=O)[C@@H]1[C@@H]2C(=O)N(Cc3ccccc3)C(=O)[C@@H]2[C@H]2c3ccccc3C=CN12	-27%	·	-7%	10µM*	·	·
CCOC(=O)c1sc2nc(-c3ccco3)c3c(c2c1N)CC(C)(C)OC3	-11%	-24%	8.9µM*	?	20%	?
CN(C1CCCCC1)S(=O)(=O)c1ccc2c(c1)c(=O)c(C(=O)NCCc1ccccc1)cn2C	·	-18%	·	-40%[59 µM]	36%	·
O=C(Nc1nc(-c2ccccn2)cs1)C1CC1	50µM*	56µM*	-12%	9%	47%	-13%
O=C(NNC(=S)NC(=O)c1cccnc1)c1ccccc1	4%[57.1 µM]	?	0%	28µM*	1%	-4%
Cc1nnc(SCC2=C(C(=O)O)N3C(=O)C(NC(=O)COc4ccc(F)cc4)C3SC2)s1 (stereo not given)	?	-24%	·	?	6%	?
CC(C)C[C@H](NC(=O)[C@H](CCCCN)NC(=O)CNC(=O)[C@H](CC(C)C)NC(=O)[C@@H](NC(=O)[C@@H]1CSSC[C@H](N)C(=O)N[C@@H](CO)C(=O)N[C@@H](CC(N)=O)C(=O)N[C@@H](CC(C)C)C(=O)N[C@@H](CO)C(=O)N[C@@H]([C@@H](C)O)C(=O)N1)C(C)C)C(=O)N[C@@H](CO)C(=O)N[C@@H](CCC(N)=O)C(=O)N[C@@H](CCC(=O)O)C(=O)N[C@@H](CC(C)C)C(=O)N[C@@H](Cc1cnc[nH]1)C(=O)N[C@@H](CCCCN)C(=O)N[C@@H](CC(C)C)C(=O)N[C@@H](CCC(N)=O)C(=O)N[C@H](C(=O)N[C@@H](Cc1ccc(O)cc1)C(=O)N1CCC[C@H]1C(=O)N[C@@H](CCCNC(=N)N)C(=O)N[C@H](C(=O)N[C@@H](CC(N)=O)C(=O)N[C@H](C(=O)NCC(=O)N[C@@H](CO)C(=O)NCC(=O)N[C@H](C(=O)N1CCC[C@H]1C(N)=O)[C@@H](C)O)[C@@H](C)O)[C@@H](C)O)[C@@H](C)O	·	·	-6%	·	·	·
Nc1ccc2ncccc2c1N	?	-36%	6.3µM*	-9%[59 µM]	37%	2%
CC(=O)Nc1nc(C)c(C(C)(C)C)s1	-19%	-12%	?	29%[59 µM]	3%	-10%
Cc1ccc(-c2nc3c(c(SCC(=O)N4CCOCC4)n2)Cc2c(CO)cnc(C)c2O3)cc1	?	?	3%	14µM*	30%	?
O=C(CSCc1ccc(F)cc1)NCc1ccc(F)cc1	0%	100µM*!	22%	18%[59 µM]	28%	-13%
CCOc1ccc(OCC)c(NC(=O)CN2CCN(C(=O)c3ccco3)CC2)c1	8%	-2%[11.4 µM]	13%	-8%[12.7 µM]	-25%	21µM*
O=C(Nc1ccccc1N1CCOCC1)c1ccc(Cl)c(S(=O)(=O)N2CCCC2)c1	4%	-26%	·	22%[12.7 µM]	21%	-4%
Cc1[nH]n(-c2ccccc2)c(=O)c1N=Nc1c(O)cc(S(=O)(=O)N(C)C)c2ccccc12	7.9µM*	20µM*	·	3.5µM*	18µM*	30µM*
O=C(COc1ccccc1Cl)Nc1ccc(N2CCCC2)cc1	-39%	?	3%	7.9µM*	2%	-15%
O=C(N/N=C/c1ccc(O)cc1O)c1ccncc1	32µM*	56µM*	13%	41%	51%	3%
COC(=O)c1sc(N2C(=O)c3oc4ccccc4c(=O)c3C2c2ccc(O)cc2)nc1C (stereo not given)	10%	-5%	·	27%[59 µM]	17%	·
O=C(NCc1ccccc1Cl)c1ccc2c(c1)NC(=O)C(CS(=O)(=O)Cc1ccc(Cl)cc1)N2 (stereo not given)	0%	?	·	28µM*	-5%	·

High-throughput results as filed in PubChem.
